Source: PubChem BioAssay
Shown are actives, neighbours in structure and some others; about 11% of the full set was active somewhere.
3T3 cytotox – Cytotoxic Profiling in NIH 3T3 Cell Line of Diverse Libraries Using Quantitative High-Throughput Screening | NIH 3T3 viability, CellTiter-Glo ATP luminescence, 48-72 h | actives 4.3% (n = 94,000) | Potency, µM (series often up to 96.7 µM), for inactives: at the highest dose activity change, negative = cytotoxicity, usual class: inhibitors; note: % is set by controls: 0 for no effect and ±100 for the full control effect; nearly all actives have a fitted effect of over 55% in size
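NIH 3T3 cells at 400 cells/well received 23 nL of compound by pintool and were incubated 48 or 72 h at 37 °C. Viability was read as ATP-coupled CellTiter-Glo luminescence.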
FLuc inh-1 – Firefly luciferase inhibition profiling of diverse chemical library using quantitative high-throughput screening. Luciferin 4-monooxygenase (Photinus pyralis), P08659. purified P. pyralis luciferase, luminescence, biochemical. Potency, µM (series often up to 115 µM), most hits filed as inhibitors. actives 2.5% (n = 76,000). AID 1347043, 2019; note: % is set by controls: 0 for no effect and ±100 for the full control effect; nearly all actives have a fitted effect of over 65% in size
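Purified P. pyralis luciferase (10nM final) in 50mM Tris acetate pH 7.5, 10mM Mg acetate, 0.01% Tween-20, 0.05% BSA with 10uM D-luciferin and 10uM ATP. Compounds titrated qHTS. Luminescence imaged on CCD.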
HEK293 tox – Cytotoxic Profiling in HEK 293 Cell Line of Diverse Libraries Using Quantitative High-Throughput Screening; HEK 293 viability, ATP luminescence (CellTiter-Glo), 48-72 h; Potency, µM (top dose mostly 115 µM), for the others: at the top dose activity change, negative = cytotoxicity, hits mostly inhibitors; actives 6.6% (n = 94,000); AID 1345083, 2018; note: % is set by controls: 0 for no effect and ±100 for the full control effect; nearly all actives have a fitted effect of over 60% in size
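Cells seeded first (HEK 293, 250 cells/well), then compound added by pintool. Incubation ran 48 or 72 hr at 37 degree Celsius. CellTiter-Glo was added and luminescence imaged after 10 min at room temperature.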
NPR1 antag – Natriuretic polypeptide receptor (hNpr1) antagonism - Primary qHTS; Potency, µM (doses to about 46.3 µM), without a hit: at the highest dose activity change, negative = inhibition, most hits filed as inhibitors; HEK293 hNpr1 GloSensor cGMP, ANP-stimulated luminescence; AID 1347048, 2019; Atrial natriuretic peptide receptor 1 (Homo sapiens), P16066; actives 1.6% (n = 76,000); calls by dose curve; note: % is set by controls: 0 for no effect and ±100 for the full control effect; nearly all actives have a fitted effect of over 60% in size
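HEK293 cells stably expressing human Npr1 and cGMP GloSensor pGS-40F, loaded 2 h with 2% GloSensor reagent, given compound 30 min at room temperature. Luminescence read before and 20 min after 0.1 nM hNppA.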
FLuc SDR -ATP – Firefly luciferase (FLuc-C-HiBiT) SDR gain of signal screen - without ATP. shares compounds with FLuc inh-1. Purified FLuc-C-HiBiT, Nano-Glo HiBiT luminescence, no ATP. Potency, µM (series often up to 32.7 µM), for inactives: top-dose activation (signal gain), actives largely listed as activators. actives 7.8% (n = 1,300); note: nearly all actives have a fitted effect of over 55% in size
FLuc SDR ATP – Firefly luciferase (FLuc-C-HiBiT) SDR gain of signal screen - plus ATP; shares compounds with FLuc inh-1; purified FLuc-C-HiBiT + ATP, HiBiT complementation luminescence; Potency, µM (titrated, usually from 32.7 µM), inactives show at the highest dose activation (gain of signal), most hits filed as activators; actives 8.7% (n = 1,300); AID 1963319, 2024;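 note: signal reports ligand binding via conformational change of the enzyme rather than luciferase catalysis; % of control where 0% means no effect; nearly all actives have a fitted effect of over 55% in size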
FLuc inh-2 – Firefly luciferase (FLuc-C-HiBiT) enzymatic inhibition screen - Functional assay | AID 1963320, 2024 | actives 42% (n = 1,300) | purified FLuc-C-HiBiT enzyme, luciferin luminescence | shares compounds with FLuc inh-1 | Potency, µM (titrated, usually from 32.7 µM), without a hit: at the highest dose activity change, negative = inhibition, most hits filed as inhibitors; note: % is set by controls: 0 for no effect and ±100 for the full control effect; nearly all actives have a fitted effect of over 70% in size
Numbers without * were called inactive; i = inactive; u = inconclusive; x = no result given; [ ] = remark or other dose. Unless noted, calls come from the whole dose curve; as a rule, active = well fitted curve in the direction sought with a large enough effect; inconclusive = small, poorly fitted or top-dose-only effect, or another doubt; inactive = no such curve, though single readings can be large; an effect the other way counts as inactive or inconclusive. Potency is the fitted concentration of half-maximal effect.

SMILES	3T3 cytotox	FLuc inh-1	HEK293 tox	NPR1 antag	FLuc SDR -ATP	FLuc SDR ATP	FLuc inh-2
CCOc1ccc(-c2cc3c(=O)n(CCNC(=O)c4cccc5[nH]ccc45)ccn3n2)cc1	28µM*	7.9µM*	22µM*	-27%	u	u	5.6µM*
O=S(=O)(c1cccc(C(F)(F)F)c1)N1CCC(n2cnnc2C2CC2)CC1	-28%	i	-23%	-25%	x	x	x
COc1cccc(C(=O)NCCn2ccn3nc(-c4ccc(C)cc4C)cc3c2=O)c1OC	u	5.6µM*	u	-5%	31%	19%	9.9µM*
CCOc1ccc(-c2cc3c(=O)n(CCNC(=O)c4ccc(C#N)cc4)ccn3n2)cc1	-3%	u	i	-2%	x	x	x
Cn1cnnc1-c1nn(C)c2c1CN(C(=O)c1n[nH]c3c1CCCCCC3)CC2	1%	i	-3%	3%	x	x	x
O=C(NC1CCCCC1)C1CCc2nnc(C3CCN([S+](=O)([O-])c4ccccc4Cl)CC3)n21 (centres undefined)	-19%	x	-1%	x	x	x	x
COc1ccc2cnn(CC(=O)NC3CCCc4c3[nH]c3ccccc43)c(=O)c2c1OC (centres undefined)	-29%	i	u	4%	x	x	x
COc1cccc(CNc2ncnc3c2CN(C2CCCC2)C(=O)CN3C)c1	u	x	-1%	x	x	x	x
C[S+](=O)([O-])c1ccc(-c2nnc3ccc(C(=O)NCc4ccccc4)cn23)cc1	-24%	x	-6%	x	x	x	x
CCC(=O)N1CCc2ccc(C(=O)NC3CC3)cc21	4%	i	-5%	2%	x	x	x
Cc1nn(-c2ccccn2)c(C)c1[C@@H]1C=C[C@@H](NC(=O)CCCC(=O)O)C1	-1%[174 µM]	i	4%[172 µM]	-1%[70.6 µM]	x	x	x
COc1cccc(-c2noc(-c3ccc(N4CCCC(CO)C4)nc3)n2)c1OC (centres undefined)	u	1.8µM*	u	-29%	u	u	2.8µM*
O=C(C1CN(C2CCCC2)C(=O)N1)N1CCC(c2ccccc2)CC1 (centres undefined)	-22%	x	-18%	x	x	x	x
CCCC(=O)Nc1cnc(-c2ccc(C)cc2)nc1	-8%	2µM*	u	u	u	u	3.5µM*
CC(C)(C)C(=O)Nc1ccc(-c2nc3ccccc3s2)cc1	x	x	x	x	0.078µM*	0.044µM*	0.02µM*
CN1Cc2ccc(N3CCOCC3)nc2C(C)(C(=O)NCCCn2ccnc2)C1 (centres undefined)	u	i	i	0%[70.6 µM]	x	x	x
Cc1ccc(-n2c(C3CCN(C(=O)COc4ccc(Cl)cc4C)CC3)n[nH]c2=O)cc1	-78%	i	u	18%	x	x	x
O=C(c1cc2ccc3cccnc3c2[nH]1)N1CCCCC1	x	x	x	x	11µM*	u	1.6µM*
O=C1NCCCCCCN(Cc2ccncc2)[C@@H]2CN(C(=O)Nc3ccc4c(c3)OCCO4)CC[C@H]12	u	11µM*	-21%	-3%	20%	17%	u
CCc1cccc(NC(=O)c2cc(-c3ccc[nH]3)n[nH]2)c1	-14%	8.9µM*	-5%	2%	12%	8%	u
OCC1CCN(c2ncnc3c2cnn3-c2ccccc2)CC1	x	x	x	x	21%	17%	u
CN1CCC(NC[C@H]2COCc3nc4cc(C(F)(F)F)ccc4n32)CC1	-17%[138 µM]	i	u	2%[70.6 µM]	x	x	x
CCOc1cccc(CN2CC(Oc3ccc(-c4noc(COC)n4)cc3)C2)c1	u	i	u	u	x	x	x
COc1ccc(CNC(=O)[C@@H]2C[C@@H](c3ccc(F)cc3)N(Cc3ccccc3)C2)cc1OC	-21%	i	u	-14%	x	x	x
COCC(=O)N1CCCC(C(=O)N2CCCC(c3nc4ncccc4[nH]3)C2)C1 (centres undefined)	-14%	x	-2%	x	x	x	x
SMILES	3T3 cytotox	FLuc inh-1	HEK293 tox	NPR1 antag	FLuc SDR -ATP	FLuc SDR ATP	FLuc inh-2
Cc1cn2nc(C(=O)Nc3ccc4c(c3)OCCO4)cc2c(N(C)Cc2ccccc2)n1	u	10µM*	-24%	-1%	24%	20%	u
COc1cccc(C(=O)N2CCN(c3ccc4nnc(C5CC5)n4n3)CC2)c1	-25%	x	-9%	x	x	x	x
c1cncc(-c2nc(CCNc3ncncn3)cs2)c1	-14%	i	0%	0%	x	x	x
CCNC(=O)C1CCN(C(=O)N2CC3CC(C2)[C@H]2CCCC(=O)N2C3)CC1 (some centres undefined)	i	i	u	-1%	x	x	x
COC(=O)c1ccc2c(c1)/C(=C/c1cc(Br)c(O)c(Br)c1)C(=O)N2	x	x	x	x	5%	2%	9.9µM*
Cn1nc(C2CCCN2)c2c(C(=O)NC3CC3)cc(C3CC3)nc21 (centres undefined)	i	x	i	x	x	x	x
Fc1cccc(CN2CCNc3cnc(OCc4cccnc4)cc3C2)c1	u	i	u	-16%[70.6 µM]	x	x	x
COc1ccc(Cn2c(=O)c(C(=O)N3CCN(c4ncccn4)CC3)nc3cccnc32)cc1	-13%	x	u	x	x	x	x
COC(=O)C1CCN(c2csc3ccc(C)cc3c2=O)CC1	x	x	x	x	31%	u	7.9µM*
COc1ccc(C(=O)N2CCN(C(=O)c3cccc(-c4ccc(OC)nn4)c3)CC2)cc1	u	x	-27%	x	x	x	x
Cc1ccccc1-c1[nH]nc2ncc(-c3ccsc3)nc12	u	i	32µM*	-13%[70.6 µM]	x	x	x
c1ccc2[nH]c(C3CCC(Cn4cc(-c5cncnc5)nn4)CC3)nc2c1 (centres undefined)	2%	i	-4%	7%	x	x	x
CN(Cc1ccon1)Cc1cc2n(n1)CCN(C(=O)c1ncoc1C1CC1)C2	-24%	i	-6%	-5%	x	x	x
Nc1ccc(-c2nc3ccccc3s2)cc1	x	x	x	x	u	u	1.8µM*
COCCNC(=O)[C@@H]1CCC[C@@H](NCc2cccnc2)CN(C)C(=O)C1	i	i	i	5%[70.6 µM]	x	x	x
CCOC(=O)N1CCC(COc2ccc3c(cnn3CC[S+](C)(=O)[O-])c2)CC1	79µM*	u	u	u	x	x	x
